Source: PubChem BioAssay (Broad Institute)
Only some compounds are listed: those with a hit (about 3.4% of all), similar ones and a draw of the others.
PGC1a acetyl inh – lowers PGC1a acetylation signal in U2OS cells; inhibition, % at 15.6 µM; AlphaScreen anti-acetyl-lysine; with virally co-expressed GCN5 acetyltransferase; AID 651687; 350,000 compounds, 0.17% hits;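 active means every replicate shows inhibition of at least 40%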
LGR2 inh – blocks bursicon-induced cAMP signaling via Drosophila LGR2; HEK293 LGR2, CRE-luciferase, bursicon-stimulated, 4 h; inhibition, % at 9.99 µM; 380,000 compounds, 0.35% hits;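 active means drop in luminescence signal, shown as inhibition above about 50% in the replicate tests, limit read from the data, passing the limit was not always enough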;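 further: agonist challenge used bursicon conditioned medium at about half maximal strength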
PAX8 inh HTS – PAX8 transcriptional activity inhibition | RMG-I TPO-luciferase reporter, SteadyGlo, 24 h | inhibition, % at 12.6 µM | 360,000 compounds, 1.2% hits | AID 652154;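 active means mean replicate inhibition at least 60% with every replicate also reaching 60%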;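 further: luciferase light reporting Pax8 driven TPO promoter activity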
Ecoli rRNA inh – inhibitors of bacterial rRNA selective over humanized ribosomes. E. coli WT GFP vs humanized-ribosome RFP mutants, fluorescence, 24 h; active compounds read low; DMSO median 0, no signal -100. GFP signal change (wild-type ribosome), % (no concentration beside the values). 350,000 compounds, 1.6% hits;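 active means significant combined selectivity score with lowered wild-type GFP, culture density cut under 30%, mutant RFP and density less affected; inactive means any of these conditions unmet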
SIRT5 inh – inhibitors of human sirtuin-5 desuccinylase; Q9NXA8; inhibition, % at 15 µM; AID 652115; Purified SirT5, succinyl-peptide AMC, trypsin-coupled fluorescence; 330,000 compounds, 1.1% hits; in the data active means inhibition above about 15%
Target sequence (Q9NXA8 whole entry, looked up): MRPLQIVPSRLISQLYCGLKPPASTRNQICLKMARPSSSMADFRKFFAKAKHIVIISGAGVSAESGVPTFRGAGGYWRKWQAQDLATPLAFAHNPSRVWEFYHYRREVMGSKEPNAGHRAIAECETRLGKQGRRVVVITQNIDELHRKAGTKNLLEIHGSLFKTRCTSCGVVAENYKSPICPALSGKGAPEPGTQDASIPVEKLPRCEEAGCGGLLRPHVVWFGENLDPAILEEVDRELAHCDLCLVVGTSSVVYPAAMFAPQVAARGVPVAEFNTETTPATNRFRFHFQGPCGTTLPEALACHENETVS
EWS-Fli inh – EWS/Fli transcriptional activity inhibition; inhibition, % at 12.6 µM; 350,000 compounds, 0.67% hits; A673 NR0B1-luciferase reporter, viability-normalised;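 active means mean inhibition of at least 50% after viability correction, with every replicate also passing that limit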;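 further: firefly luciferase signal divided by Alamar Blue viability fluorescence both relative to DMSO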
A number is an active result; – = inactive; ? = inconclusive; · = no result given; ! = a repeat was not active.

SMILES	PGC1a acetyl inh	LGR2 inh	PAX8 inh HTS	Ecoli rRNA inh	SIRT5 inh	EWS-Fli inh
Cc1ccc(S(=O)(=O)Nc2ccc3c(c2)C(=O)N([C@H](C)CO)C[C@H](C)[C@H](CN(C)C(=O)c2ccccc2)OCCCC[C@H](C)O3)cc1	–	–	96	–	–	–
c1cnc2c(c1)ccc1cccnc12	–	–	77!	–	–	62!
C[C@H](CO)N1C[C@H](C)[C@H](CN(C)C(=O)Cc2ccccc2)OCCCC[C@H](C)Oc2ccc(NS(=O)(=O)c3ccc(Cl)cc3)cc2C1=O	–	–	67.4	–	–	–
CO[C@@H]1CN(C)C(=O)c2ccc(NS(=O)(=O)c3ccc(Cl)cc3)cc2OC[C@@H](C)NC[C@@H]1C	–	–	·	–	–	–
C[C@@H]1CN([C@@H](C)CO)C(=O)Cc2cc(NC(=O)Nc3ccc(F)cc3)ccc2O[C@H]1CN(C)Cc1ccc2c(c1)OCO2	–	–	68.1	–	–	–
COc1ccc(NC(=O)C2=CC=CN3CCS(=O)(=O)N=C23)c(OC)c1	–	–	·	–	28	–
Oc1ccccc1N=Nc1ccccc1O	·	–	–	–	–	–
CNC(=S)Nc1ccc(-c2nc3ccc(C)cc3s2)cc1	–	53	–	–	–	–
C[C@H]1CCC/C=C/[C@@H]2C[C@H](O)C[C@H]2[C@H](O)[C@H](S(=O)c2ccc(O)cc2)CC(=O)O1 (some centres undefined)	66.3	·	110.9	–	–	65.7
COc1cc(/C=N/NC(N)=S)ccc1OC(=O)c1ccc(C)cc1	·	·	81	·	·	·
COc1cccc2c1C(=O)c1c(O)c3c(c(O)c1C2=O)CC(O)(C(C)=O)CC3OC1CC(N(C)C)C(O)C(C)O1 (centres undefined)	?	101	103	–	–	65
O=C(CCSc1nnc(-c2ccncc2)o1)Nc1ccccc1	–	·	–	·	·	·
CC(C)(C)NC(=O)C(c1ccncc1)N(C(=O)c1csnn1)C1CC1 (centres undefined)	–	·	–	·	·	·
CN(C)S(=O)(=O)c1ccc(Nc2nc(C3CC3)nc3c2nnn3Cc2ccccc2Cl)cc1	·	–	67	·	·	·
CN1c2ccc(Br)cc2[C@@H]2[C@@H](CCN2C(=O)Nc2ccccc2F)[C@@H]1CO	–	–	–	–	–	–
COc1ccc(/C=N\NC(=O)c2ccccc2OC)cc1COc1c(F)c(F)c(F)c(F)c1F	·	–	64	–	–	–
C[C@H]1CN([C@@H](C)CO)S(=O)(=O)c2ccc(-c3cccnc3)cc2O[C@@H]1CN(C)C(=O)C1CC1	–	–	·	–	·	–
C[C@H]1CN([C@@H](C)CO)C(=O)c2cc(C3=CCCC3)cnc2O[C@H]1CN(C)C(=O)C1CC1	–	–	·	–	·	–
COCC(=O)N1C[C@@H](C)[C@@H](OC)CN(C)C(=O)c2ccc(NC(=O)c3ccccc3)cc2OC[C@H]1C	–	–	·	–	–	–
Cc1ccc2[nH]c3nc(N/N=C/c4cccc(O)c4)nnc3c2c1	–	–	–	–	–	–
CCC(=O)N1C[C@@H](C)[C@@H](OC)CN(C)C(=O)c2cc(NS(=O)(=O)CC)ccc2OC[C@@H]1C	–	–	–	–	–	–
C[C@@H]1CN([C@H](C)CO)S(=O)(=O)c2ccc(C#Cc3ccccc3)cc2O[C@H]1CN(C)C(=O)C1CC1	–	–	·	–	16	–
O=C(C[C@H]1CC[C@H](NC(=O)c2cccc(F)c2)[C@H](CO)O1)NCCN1CCCC1	–	–	–	–	–	–
N#C/C(=C\c1cccc(O)c1)c1nc2ccccc2o1	–	–	–	-18	–	–
COc1ccc(S(=O)(=O)NCc2ccco2)c2ccccc12	–	–	·	-26	–	–
SMILES	PGC1a acetyl inh	LGR2 inh	PAX8 inh HTS	Ecoli rRNA inh	SIRT5 inh	EWS-Fli inh
C[C@H](CO)N1C[C@H](C)[C@H](CN(C)S(C)(=O)=O)OCCCC[C@H](C)Oc2ccc(N(C)C)cc2C1=O	–	–	–	–	–	–
O=C(Nc1nc2c(Cl)cccc2s1)C1CC1	·	–	–	–	–	–
COc1ccccc1/C=C1\SC(=S)N(CC(=O)Nc2nnc(C)s2)C1=O	·	–	–	–	–	60
O=C(Nc1cccc2cccnc12)c1ccc(Cl)cc1Cl	–	·	–	–	–	–
COc1ccc([C@H]2CC=CC[C@H](C)Oc3ccccc3C(=O)N(C)[C@@H](C)C(=O)N2)c(OC)c1 (mixture of isomers)	·	·	·	–	·	·
COc1ccc(N(C(=O)CSCC(=O)Nc2cc(C)on2)C(C(=O)NC2CCCCC2)c2ccc(O)c(O)c2)cc1 (centres undefined)	·	–	–	-18	–	–
O=C(C[n+]1cc(-c2ccccc2)n2c1CCC2)N1c2ccccc2Sc2ccccc21	·	–	–	·	·	·
O=C(COC(=O)c1ccc([N+](=O)[O-])o1)Nc1ccc(N2CCOCC2)cc1	·	–	–	–	–	–
Cc1ccc(S(=O)(=O)N2[C@@H](c3ccc(Cl)cc3)C(C(=O)O)=CC[C@H]2c2cccs2)cc1	·	–	–	-29	·	–
CCn1c(=N)n(CC(O)COc2ccc(C)cc2)c2ccccc21 (centres undefined)	·	–	–	–	–	–
O=C(Nc1ccc(OCC(F)(F)C(F)F)c(C(F)(F)F)c1)c1ccccc1	–	·	·	·	·	·
C[C@@H]1CN([C@@H](C)CO)C(=O)c2cc(C#CCN(C)C)cnc2O[C@H]1CN(C)C(=O)c1cccnc1	–	–	·	–	–	–
Cc1ccc(C2=NN=C(NC(=O)CSc3nc(C)cc(C)n3)SC2)cc1	·	–	76	–	–	?
CCCC(=O)Nc1ccc2c(c1)OC[C@H](C)N(Cc1ccccc1)C[C@@H](C)[C@@H](OC)CN(C)C2=O	–	–	–	–	37.5	–
COc1cc(/C=N/NC(=O)c2ccc(N)cc2)ccc1OC(=O)c1cccc(C)c1	·	–	–	–	–	·
CC(=O)c1sc(N/N=C2\CC3CC2C(C)C3(C)C)nc1C (centres undefined)	–	–	–	-30.6	–	–
O=C(Nc1ccc(OCC(F)(F)C(F)F)c(C(F)(F)F)c1)c1ccccc1O	–	·	100	·	·	·
Cc1ccc(S(=O)(=O)Nc2cccc3c2O[C@@H](CN(C)Cc2ccc4c(c2)OCO4)[C@@H](C)CN([C@H](C)CO)C3=O)cc1	–	–	–	–	15	–
O=C(c1cccs1)N1CCN(c2nc3c(F)cc(F)cc3s2)CC1	–	–	–	–	18	–
Cc1ccc(-c2c[n+](Cc3cccc(Cl)c3)c3n2CCC3)cc1	·	·	–	·	–	–
C/C=C/c1ccc([C@@H]2[C@@H](CO)N3C(=O)CN(C(=O)Nc4ccc(F)cc4)C[C@H]23)cc1	–	–	–	–	–	–
Fc1ccc(CN2[C@@H]3CN(CC(F)(F)F)C[C@H]2C3c2ccccc2)cc1 (some centres undefined)	·	·	·	–	·	·
CCOC(=O)c1c[nH]c(=S)n(-c2ccccc2)c1=O	–	–	–	–	·	–
COc1ccc(-n2nc([N+](=O)[O-])c(=NCc3cccnc3)n2O)cc1	–	·	146	–	·	–
